Results taken from PubChem BioAssay AID1159580 (chemical genetic matrix, 2015).
About 2,000 (36%) of roughly 5,500 compounds were called active. Roughly 18% stayed inconclusive and do not appear here. Rule as the data show it: active = normalized growth mostly below about 0.91 (no sharp cut-off); inconclusive = no clear call, values can overlap the other calls; inactive = mostly above about 0.92. The list shows a part of the results.

Assay: chemical genetic growth profiling, strain panel (AID 1159580);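 also: tested at 20 µM; growth read once vehicle control cultures reached saturation at 30 °C; 1 = growth at the plate median or of vehicle wells; lower values mean less growth of the strain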
Conditions: S. cerevisiae deletion strains, growth OD
[1] = locus YDL101C, strain DUN1, stronger effect = lower value
[2] = locus YHR030C, strain SLT2, stronger effect = lower value
[3] = locus YAR019C, strain CDC15, stronger effect = lower value
[4] = locus YBL105C, strain PKC1, stronger effect = lower value
[5] = locus YBR136W, strain MEC1, stronger effect = lower value
[6] = locus YBR160W, strain CDC28, stronger effect = lower value
[7] = locus YDL017W, strain CDC7, stronger effect = lower value
[8] = locus YDL028C, strain MPS1, stronger effect = lower value
[9] = locus YDL108W, strain KIN28, stronger effect = lower value
[10] = locus YDL214C, strain PRR2, stronger effect = lower value
[11] = locus YDR052C, strain DBF4, stronger effect = lower value
[12] = locus YDR054C, strain cdc34, stronger effect = lower value
[13] = locus YDR226W, strain ADK1, stronger effect = lower value
[14] = locus YER123W, strain YCK3, stronger effect = lower value
[15] = locus YFR003C, strain YPI1, stronger effect = lower value
[16] = locus YGR040W, strain KSS1, stronger effect = lower value
[17] = locus YGR052W, strain FMP48, stronger effect = lower value
[18] = locus YGR092W, strain DBF2, stronger effect = lower value
[19] = locus YIL147C, strain SLN1, stronger effect = lower value
[20] = locus YJL095W, strain BCK1, stronger effect = lower value
[21] = locus YJL128C, strain PBS2, stronger effect = lower value
[22] = locus YJR016C, strain ILV3, stronger effect = lower value
[23] = locus YJR066W, strain TOR1 (second series), stronger effect = lower value
[24] = locus YJR066W, strain TOR1, stronger effect = lower value
[25] = locus YKL048C, strain ELM1, stronger effect = lower value
[26] = locus YKL067W, strain YNK1, stronger effect = lower value
[27] = locus YKL101W, strain HSL1, stronger effect = lower value
[28] = locus YKL203C, strain TOR2, stronger effect = lower value
[29] = locus YLR113W, strain HOG1, stronger effect = lower value
[30] = locus YLR133W, strain CKI1, stronger effect = lower value
[31] = locus YLR403W, strain SFP1, stronger effect = lower value
[32] = locus YML070W, strain DAK1, stronger effect = lower value
[33] = locus YMR001C, strain CDC5, stronger effect = lower value
[34] = locus YMR205C, strain PFK2 (second series), stronger effect = lower value
[35] = locus YNL006W, strain LST8, stronger effect = lower value
[36] = locus YNL020C, strain ARK1, stronger effect = lower value
[37] = locus YNL161W, strain CBK1, stronger effect = lower value
[38] = locus YNL183C, strain NPR1, stronger effect = lower value
[39] = locus YNL207W, strain RIO2, stronger effect = lower value
[40] = locus YOR119C, strain RIO1, stronger effect = lower value
[41] = locus YOR329C, strain SCD5, stronger effect = lower value
[42] = locus YPL153C, strain RAD53, stronger effect = lower value
[43] = locus YPL209C, strain IPL1, stronger effect = lower value
[44] = locus YPL256C, strain CLN2, stronger effect = lower value
[45] = locus YPR106W, strain ISR1, stronger effect = lower value
[46] = locus YPR111W, strain DBF20, stronger effect = lower value
[47] = strain NNK1, stronger effect = lower value

Measured: normalized growth

NC(=NS(=O)(=O)c1cc(Cl)c(Oc2ccc([N+](=O)[O-])cc2Cl)c(Cl)c1)c1cccnc1
inactive: locus YAL013W, strain DEP1, stronger effect = lower value 1 | locus YBR229C, strain ROT2, stronger effect = lower value 0.993 | [1] 0.976 | locus YDR150W, strain NUM1, stronger effect = lower value 0.948 | locus YEL061C, strain CIN8, stronger effect = lower value 1.01 | locus YGR078C, strain PAC10, stronger effect = lower value 1 | [2] 0.924 | locus YHR087W, strain rtc3, stronger effect = lower value 1.01 | locus YJR043C, strain POL32, stronger effect = lower value 1 | locus YJR075W, strain HOC1, stronger effect = lower value 0.992 | locus YLR039C, strain RIC1, stronger effect = lower value 1.09 | locus YLR058C, strain SHM2 (second series), stronger effect = lower value 1.01 | locus YLR085C, strain ARP6, stronger effect = lower value 1.05 | locus YLR262C, strain YPT6, stronger effect = lower value 1.09 | locus YML094W, strain GIM5, stronger effect = lower value 1.01 | locus YMR219W, strain ESC1, stronger effect = lower value 0.997 | locus YMR263W, strain SAP30, stronger effect = lower value 0.95 | locus YNL128W, strain TEP1, stronger effect = lower value 1.02 | locus YNL153C, strain GIM3, stronger effect = lower value 0.992 | locus YNL298W, strain CLA4 (second series), stronger effect = lower value 1.02 | locus YNL322C, strain KRE1, stronger effect = lower value 1.01 | locus YNR030W, strain Alg12, stronger effect = lower value 1.01 | locus YPL055C, strain LGE1, stronger effect = lower value 0.912 | locus YPL241C, strain CIN2, stronger effect = lower value 1.01 | locus YPR135W, strain CTF4, stronger effect = lower value 0.96

N/C(=N/OC(=O)c1ccc([N+](=O)[O-])cc1)c1c(Cl)cccc1Cl
active: [18] 0.465 | [2] 0.268 | locus YHR205W, strain SCH9, stronger effect = lower value 0.449 | [20] 0.418 | [23] 0.598 | [29] 0.661 | locus YNL307C, strain MCK1 (second series), stronger effect = lower value 0.613 | locus YOR231W, strain MKK1, stronger effect = lower value 0.57 | [44] 0.733
inactive: [3] 0.939 | [4] 0.946 | locus YBR135W, strain CKS1, stronger effect = lower value 0.949 | [5] 0.941 | [6] 0.967 | [7] 0.958 | [8] 0.948 | [1] 0.975 | [9] 0.952 | locus YDL132W, strain cdc53, stronger effect = lower value 0.938 | [10] 0.91 | [11] 0.955 | [12] 0.94 | [13] 0.944 | locus YDR477W, strain SNF1, stronger effect = lower value 0.764 | [14] 0.936 | locus YER133W, strain GLC7, stronger effect = lower value 0.805 | locus YFL009W, strain cdc4, stronger effect = lower value 0.935 | locus YFL029C, strain CAK1, stronger effect = lower value 0.953 | [15] 0.95 | locus YFR019W, strain FAB1, stronger effect = lower value 0.825 | locus YFR028C, strain CDC14, stronger effect = lower value 0.942 | [16] 0.848 | [17] 0.71 | locus YHR079C, strain IRE1, stronger effect = lower value 0.536 | locus YHR082C, strain KSP1, stronger effect = lower value 0.872 | [19] 0.94 | [21] 0.973 | locus YJL157C, strain FAR1, stronger effect = lower value 0.863 | [22] 0.942 | [24] 0.642 | [25] 1.02 | [26] 0.924 | [27] 0.911 | locus YKL193C, strain SDS22, stronger effect = lower value 0.935 | [28] 0.758 | [30] 0.898 | [31] 0.69 | [32] 0.883 | [33] 0.941 | [34] 0.905 | locus YMR277W, strain FCP1, stronger effect = lower value 0.921 | [35] 0.958 | [36] 0.881 | [37] 0.954 | [38] 0.578 | [39] 0.915 | locus YNL222W, strain SSU72, stronger effect = lower value 0.954 | locus YOL078W, strain AVO1, stronger effect = lower value 0.938 | locus YOL136C, strain PFK27, stronger effect = lower value 0.936 | locus YOR061W, strain CKA2, stronger effect = lower value 0.919 | [40] 0.746 | [41] 0.954 | locus YPL031C, strain PHO85, stronger effect = lower value 0.7 | [42] 0.693 | locus YPL204W, strain HRR25, stronger effect = lower value 0.671 | [43] 0.955 | locus YPR025C, strain CCL1, stronger effect = lower value 0.955 | [45] 0.984 | [46] 0.979 | [47] 0.982 | strain TSCII, stronger effect = lower value 0.942

CC(C)/C(=N/OC(=O)c1ccc([N+](=O)[O-])cc1)c1ccccc1
active: [10] 0.148 | [16] 0.231 | [2] 0.337 | [23] 0.137 | [27] 0.242 | [29] 0.604 | [30] 0.175 | [31] 0.0636 | [33] 0.384 | [34] 0.126 | [35] 0.507 | [36] 0.174 | [37] 0.378 | [41] 0.637 | [44] 0.582
inactive: [3] 0.974 | [4] 0.965 | [5] 0.967 | [6] 0.957 | [7] 0.963 | [8] 0.955 | [1] 0.952 | [9] 0.962 | [11] 0.979 | [12] 0.955 | [13] 0.949 | [14] 0.909 | [15] 0.96 | [17] 0.814 | [18] 0.843 | [19] 0.96 | [20] 0.745 | [21] 0.943 | [22] 0.957 | [24] 0.769 | [25] 0.991 | [26] 0.911 | [28] 0.802 | [32] 0.909 | [38] 0.595 | [39] 0.955 | [40] 0.814 | [42] 0.671 | [43] 0.966 | [45] 0.978 | [46] 0.972 | [47] 0.97
